Assay results as given in PubChem BioAssay (NCATS).

Test: qHTS drug screen for cell cycle checkpoint inhibitors in PARPi-resistant BRCA-mutant ovarian cancer cell lines. (AID 1963452)
Conditions: PEO1/OlaR viability, CellTiter-Glo luminescence, 96 h; measured here: PEO1 parental Z-AUC; stronger effect = lower value
Outline: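 PEO1, PEO4 and PEO1/OlaR ovarian cancer cells, 600 per well, exposed 96 h at 37C to a dilution series. Viability read by CellTiter-Glo luminescence, normalized to DMSO and empty wells; activity summarized as Z-AUC.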

Row | SMILES | Z-AUC
1 | C=CC[C@@H]1/C=C(\C)C[C@H](C)C[C@H](OC)[C@H]2O[C@@](O)(C(=O)C(=O)N3CCCC[C@H]3C(=O)O[C@H](/C(C)=C/[C@@H]3CC[C@@H](O)[C@H](OC)C3)[C@H](C)[C@@H](O)CC1=O)[C@H](C)C[C@@H]2OC | 0.699
2 | CN[C@@H]1[C@@H](O)[C@@H](O[C@@H]2[C@@H](O)[C@H](O[C@H]3O[C@H](CN)[C@@H](O)[C@H](O)[C@H]3O)[C@@H](N)C[C@H]2NC(=O)C(O)CN)OC[C@]1(C)O (some centres undefined) | -0.482
3 | C=C1[C@H](CO)[C@@H](O)C[C@@H]1n1cnc2c(=O)[nH]c(N)nc21 | 1.15
4 | CC[C@H]1OC(=O)[C@H](C)[C@@H](O[C@H]2C[C@@](C)(OC)[C@@H](O)[C@H](C)O2)[C@H](C)[C@@H](O[C@@H]2O[C@H](C)C[C@H](N(C)C)[C@H]2O)[C@](C)(O)C[C@@H](C)CN(C)[C@H](C)[C@@H](O)[C@]1(C)O | 0.718
5 | C=CC[N+]1([C@H]2C[C@H]3[C@@H]4CC[C@H]5C[C@H](O)[C@@H](N6CCOCC6)C[C@]5(C)[C@H]4CC[C@]3(C)[C@H]2OC(C)=O)CCCC1 | 1.23
6 | CCC[C@@H]1C[C@@H](C(=O)N[C@@H]([C@H]2O[C@H](SC)[C@H](O)[C@@H](O)[C@H]2O)[C@H](C)Cl)N(C)C1 | 1.69
7 | COc1ccc([C@@H]2CC(=O)c3c(O)cc(O[C@@H]4O[C@H](CO[C@@H]5O[C@@H](C)[C@H](O)[C@@H](O)[C@H]5O)[C@@H](O)[C@H](O)[C@H]4O)cc3O2)cc1O | 0.305

Same assay, conditions: PEO1/OlaR viability, CellTiter-Glo luminescence, 96 h; measured here: PEO4 Z-AUC; stronger effect = lower value

Row | SMILES | Z-AUC
8 | C=CC[C@@H]1/C=C(\C)C[C@H](C)C[C@H](OC)[C@H]2O[C@@](O)(C(=O)C(=O)N3CCCC[C@H]3C(=O)O[C@H](/C(C)=C/[C@@H]3CC[C@@H](O)[C@H](OC)C3)[C@H](C)[C@@H](O)CC1=O)[C@H](C)C[C@@H]2OC | 1.02
9 | CN[C@@H]1[C@@H](O)[C@@H](O[C@@H]2[C@@H](O)[C@H](O[C@H]3O[C@H](CN)[C@@H](O)[C@H](O)[C@H]3O)[C@@H](N)C[C@H]2NC(=O)C(O)CN)OC[C@]1(C)O (some centres undefined) | -1.12
10 | C=C1[C@H](CO)[C@@H](O)C[C@@H]1n1cnc2c(=O)[nH]c(N)nc21 | 1.37
11 | CC[C@H]1OC(=O)[C@H](C)[C@@H](O[C@H]2C[C@@](C)(OC)[C@@H](O)[C@H](C)O2)[C@H](C)[C@@H](O[C@@H]2O[C@H](C)C[C@H](N(C)C)[C@H]2O)[C@](C)(O)C[C@@H](C)CN(C)[C@H](C)[C@@H](O)[C@]1(C)O | 1.23
12 | C=CC[N+]1([C@H]2C[C@H]3[C@@H]4CC[C@H]5C[C@H](O)[C@@H](N6CCOCC6)C[C@]5(C)[C@H]4CC[C@]3(C)[C@H]2OC(C)=O)CCCC1 | 0.984
13 | CCC[C@@H]1C[C@@H](C(=O)N[C@@H]([C@H]2O[C@H](SC)[C@H](O)[C@@H](O)[C@H]2O)[C@H](C)Cl)N(C)C1 | 1.63
14 | COc1ccc([C@@H]2CC(=O)c3c(O)cc(O[C@@H]4O[C@H](CO[C@@H]5O[C@@H](C)[C@H](O)[C@@H](O)[C@H]5O)[C@@H](O)[C@H](O)[C@H]4O)cc3O2)cc1O | 0.67
